The panel holds about 79,000 compounds, 15% with a hit somewhere; the sample as a whole holds those more often. The source made the active and inactive calls. Rule as the data show it: active = growth inhibition above about 70%; inactive = the rest.

A short description of the first test: NCI Yeast Anticancer Drug Screen. Data for the CLN2oe strain (AID 163).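 Also: 0% = growth of vehicle-only control cultures.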 The conditions noted are these: S. cerevisiae CLN2oe strain, at 11.0 µM, hits give high values. The procedure, abridged:
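Strain altered in cell-cycle control, incubated with compound; growth compared to solvent-treated controls.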
Consider `CCCc1cc(C(=O)OCC)cc(CCC)c1O`, for which the growth inhibition was -9% (inactive).

For the molecule `CC(C)[N+]([O-])(CCCNc1c2ccccc2nc2cccc([N+](=O)[O-])c12)C(C)C`, the growth inhibition is 42% (inactive).

Take `COc1cc2c3c(cccc3c1)C(=O)N(CCN(C)C)C2=O`: the growth inhibition is 25% (inactive).

`NC(=O)NN=C(CS)CS`: the growth inhibition is -10% (inactive).

Take `Cc1ccc(NC(=O)/C(Cl)=C(\Cl)C(=O)O)cc1C`: the growth inhibition was 13% (inactive).

As to `CCN(CC)CC[n+]1ccc2c(C)c3[nH]c4ccc(O)cc4c3c(C)c2c1`, the growth inhibition was -8% (inactive).

For the molecule `CC(CC(C)(C)[N+](C)(C)C)[N+](C)(C)C` (stereo not drawn), the growth inhibition is 1% (inactive).

Turning to `COc1ccc(OC)c2cc3ccccc3cc12`, the growth inhibition was 16% (inactive).

For `Nc1ncncc1C(C1=C(O)COC1=O)C1=C(O)COC1=O`, the growth inhibition is -6% (inactive).

Regarding `CSC1=NNC(SC)=NN1`, the growth inhibition was 15% (inactive).

For the molecule `Cc1c(Cl)ccc2c1S(=O)(=O)c1cccc(Cl)c1-2`, the growth inhibition was 8% (inactive).

With `[O-][n+]1c2ccc(O)cc2nc2ccc(Cl)cc21`, the growth inhibition was 20% (inactive).

For `COc1ccc2ccc3ccccc3c2c1C=O`, the growth inhibition is -2% (inactive).

For `Nc1ccc2c(c1)C(=O)c1cccc(N)c1C2=O`, the growth inhibition is 19% (inactive).

With `O=C(c1ccc(Cl)cc1Cl)C(Cl)Cl`, the growth inhibition is -13% (inactive).

With `COc1cc(C(=O)/C=C/c2ccccc2O)ccc1O`, the growth inhibition was 99% (active).

As for `O=Cc1cccc2ccc3ccccc3c12`, the growth inhibition is 9% (inactive).

`O=C(Nc1ccc(Cl)cc1)OCC#CCCl`: the growth inhibition is -3% (inactive).

As for `Cn1ccnc1Oc1ccc(Cl)cc1`, the growth inhibition was -2% (inactive).

For `c1ccc2c(c1)C(=NCCCN1CCCCCC1)c1cccn1-2`, the growth inhibition was -23% (inactive).

In the case of `C/C(=N\O)C1CC2C=C(C#N)C1N(Cc1ccccc1)C2` (stereo not drawn), the growth inhibition was -7% (inactive).

Take `O=[N+]([O-])C(=C(Sc1ccccc1)Sc1ccccc1)C(Cl)=C(Cl)Cl`: the growth inhibition is 26% (inactive).

`CCCCCCCCCC/C=C\C(=O)O`: the growth inhibition is 7% (inactive).

With `COc1ccc(N=C2C(=O)Nc3ccc(Br)cc32)cc1`, the growth inhibition is 19% (inactive).

`COc1ccccc1C(=O)OCC1CCCN2CCCCC12` (stereo not drawn): the growth inhibition was -12% (inactive).

With `CC(C)(Br)C(=O)/C=C/c1ccc(Cl)c(Cl)c1`, the growth inhibition was -5% (inactive).

Take `Nc1ccccc1CC(O)C(=O)O` (stereo not drawn): the growth inhibition was 13% (inactive).

With `CC(=O)N/N=C/C(C)(C)C(C)(C)/C=N/NC(C)=O`, the growth inhibition was 11% (inactive).

As for `CN(C)c1nc2sc3c(c2c(=O)o1)CCCC3`, the growth inhibition was -2% (inactive).

With `CC(C)OC(=O)Oc1ccccc1OC(=O)OC(C)C`, the growth inhibition is 3% (inactive).

Take `Cc1ccc(N)c(S)c1`: the growth inhibition was 13% (inactive).

Take `O=C(O)c1ccccc1NC(=S)c1ccccc1`: the growth inhibition is 6% (inactive).

As to `COC(=O)c1ccc(NCC2=CC(=O)C=CC2=O)cc1O`, the growth inhibition was 78% (active).

On to `NC(N)=N/N=C\c1c2ccccc2cc2ccccc12`, for which the growth inhibition was -4% (inactive).

On to `COC(=O)CSSCc1ccc([N+](=O)[O-])cc1`, for which the growth inhibition was 7% (inactive).

On to `CCS(=O)(=O)c1ccc(/C=C/C=N/NC(=S)NCC(C)C)cc1`, for which the growth inhibition was -3% (inactive).

For `N#CC(C(=O)Nc1ccccc1)C1=C(Cl)C(=O)c2ccccc2C1=O` (stereo not drawn), the growth inhibition was 98% (active).

For `C[C@H](CCC(=O)NN)[C@H]1CC[C@H]2[C@@H]3CC[C@@H]4C[C@H](O)CC[C@]4(C)[C@H]3CC[C@]12C`, the growth inhibition is 5% (inactive).

As to `CC[n+]1ccc2c(C)c3[nH]c4ccc(O)cc4c3c(C)c2c1`, the growth inhibition is 36% (inactive).

Still in this test, the particulars now being: S. cerevisiae CLN2oe strain, at 33.0 µM, hits give high values.
Consider `CCCc1cc(C(=O)OCC)cc(CCC)c1O`, for which the growth inhibition is -30% (inactive).

Regarding `CC(C)[N+]([O-])(CCCNc1c2ccccc2nc2cccc([N+](=O)[O-])c12)C(C)C`, the growth inhibition is 88% (active).

Turning to `COc1cc2c3c(cccc3c1)C(=O)N(CCN(C)C)C2=O`, the growth inhibition was 34% (inactive).

In the case of `NC(=O)NN=C(CS)CS`, the growth inhibition is 0% (inactive).

Consider `Cc1ccc(NC(=O)/C(Cl)=C(\Cl)C(=O)O)cc1C`, for which the growth inhibition was 96% (active).

With `CCN(CC)CC[n+]1ccc2c(C)c3[nH]c4ccc(O)cc4c3c(C)c2c1`, the growth inhibition is -8% (inactive).

As to `CC(CC(C)(C)[N+](C)(C)C)[N+](C)(C)C` (stereo not drawn), the growth inhibition was -6% (inactive).

`COc1ccc(OC)c2cc3ccccc3cc12`: the growth inhibition is 19% (inactive).

Take `Nc1ncncc1C(C1=C(O)COC1=O)C1=C(O)COC1=O`: the growth inhibition was -8% (inactive).

Consider `CSC1=NNC(SC)=NN1`, for which the growth inhibition was 46% (inactive).

Consider `Cc1c(Cl)ccc2c1S(=O)(=O)c1cccc(Cl)c1-2`, for which the growth inhibition is -4% (inactive).

In the case of `[O-][n+]1c2ccc(O)cc2nc2ccc(Cl)cc21`, the growth inhibition is 34% (inactive).

For `COc1ccc2ccc3ccccc3c2c1C=O`, the growth inhibition is -2% (inactive).

In the case of `Nc1ccc2c(c1)C(=O)c1cccc(N)c1C2=O`, the growth inhibition was 37% (inactive).

Take `O=C(c1ccc(Cl)cc1Cl)C(Cl)Cl`: the growth inhibition is 18% (inactive).

For the molecule `COc1cc(C(=O)/C=C/c2ccccc2O)ccc1O`, the growth inhibition is 99% (active).

For `O=Cc1cccc2ccc3ccccc3c12`, the growth inhibition is 15% (inactive).

For `O=C(Nc1ccc(Cl)cc1)OCC#CCCl`, the growth inhibition is 1% (inactive).

With `Cn1ccnc1Oc1ccc(Cl)cc1`, the growth inhibition was 16% (inactive).

For the molecule `c1ccc2c(c1)C(=NCCCN1CCCCCC1)c1cccn1-2`, the growth inhibition was -18% (inactive).

Regarding `C/C(=N\O)C1CC2C=C(C#N)C1N(Cc1ccccc1)C2` (stereo not drawn), the growth inhibition is -2% (inactive).

As to `O=[N+]([O-])C(=C(Sc1ccccc1)Sc1ccccc1)C(Cl)=C(Cl)Cl`, the growth inhibition was 37% (inactive).

In the case of `CCCCCCCCCC/C=C\C(=O)O`, the growth inhibition was -20% (inactive).

Consider `COc1ccc(N=C2C(=O)Nc3ccc(Br)cc32)cc1`, for which the growth inhibition was 23% (inactive).

In the case of `COc1ccccc1C(=O)OCC1CCCN2CCCCC12` (stereo not drawn), the growth inhibition was 63% (inactive).

Regarding `CC(C)(Br)C(=O)/C=C/c1ccc(Cl)c(Cl)c1`, the growth inhibition is 0% (inactive).

Regarding `Nc1ccccc1CC(O)C(=O)O` (stereo not drawn), the growth inhibition was 25% (inactive).

`CC(=O)N/N=C/C(C)(C)C(C)(C)/C=N/NC(C)=O`: the growth inhibition was 4% (inactive).

With `CN(C)c1nc2sc3c(c2c(=O)o1)CCCC3`, the growth inhibition was 26% (inactive).

For `CC(C)OC(=O)Oc1ccccc1OC(=O)OC(C)C`, the growth inhibition is 1% (inactive).

`Cc1ccc(N)c(S)c1`: the growth inhibition is 93% (active).

Consider `O=C(O)c1ccccc1NC(=S)c1ccccc1`, for which the growth inhibition was 10% (inactive).

In the case of `COC(=O)c1ccc(NCC2=CC(=O)C=CC2=O)cc1O`, the growth inhibition is 96% (active).

With `NC(N)=N/N=C\c1c2ccccc2cc2ccccc12`, the growth inhibition is 18% (inactive).

As to `COC(=O)CSSCc1ccc([N+](=O)[O-])cc1`, the growth inhibition was 43% (inactive).

Consider `CCS(=O)(=O)c1ccc(/C=C/C=N/NC(=S)NCC(C)C)cc1`, for which the growth inhibition is 1% (inactive).

With `N#CC(C(=O)Nc1ccccc1)C1=C(Cl)C(=O)c2ccccc2C1=O` (stereo not drawn), the growth inhibition is 97% (active).

As to `C[C@H](CCC(=O)NN)[C@H]1CC[C@H]2[C@@H]3CC[C@@H]4C[C@H](O)CC[C@]4(C)[C@H]3CC[C@]12C`, the growth inhibition is 2% (inactive).

As to `CC[n+]1ccc2c(C)c3[nH]c4ccc(O)cc4c3c(C)c2c1`, the growth inhibition was 26% (inactive).

These data come from PubChem BioAssay (NCI).
